Source: PubChem BioAssay AID1159580 (chemical genetic matrix, 2015)
Several values for one entry are separate records, joined by “and”; a condition that tells them apart may be missing. Equal values may be shown once. Out of some 5,500 compounds screened, about 2,000 (36%) were called active. Inconclusive results (about 18%) are left out. Rule as the data show it: active = normalized growth mostly below about 0.91 (no sharp cut-off); inconclusive = no clear call, values can overlap the other calls; inactive = mostly above about 0.92. This is one part of the list.

Assay: chemical genetic growth profiling, strain panel (AID 1159580);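 also: tested at 20 µM; growth read once vehicle control cultures reached saturation at 30 °C; 1 = growth at the plate median or of vehicle wells; lower values mean less growth of the strain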
Conditions: S. cerevisiae deletion strains, growth OD

Measured: normalized growth

CC(=O)O[C@H]1C[C@@H](O)C(C)(C)C2C[C@@H](OC(C)=O)[C@]3(C)C(CC[C@@]4(C)[C@H](c5ccoc5)OC(=O)C5OC543)[C@]21C (stereo partly specified)
inactive: locus YAL013W, strain DEP1, stronger effect = lower value 0.994 | locus YAL021C, strain ccr4, stronger effect = lower value 1.02 | locus YAL026C, strain drs2, stronger effect = lower value 1.01 | locus YAL030W, strain snc1, stronger effect = lower value 1 | locus YBL061C, strain skt5, stronger effect = lower value 1 | locus YBR009C, strain hhf1, stronger effect = lower value 0.997 | locus YBR021W, strain FUR4, stronger effect = lower value 1.03 | locus YBR023C, strain chs3, stronger effect = lower value 1.01 | locus YBR171W, strain sec66, stronger effect = lower value 1.01 | locus YBR229C, strain ROT2, stronger effect = lower value 0.948 | locus YBR231C, strain swc5, stronger effect = lower value 0.998 | locus YBR279W, strain paf1, stronger effect = lower value 0.999 | locus YCL011C, strain gbp2, stronger effect = lower value 0.999 | locus YCL016C, strain dcc1, stronger effect = lower value 0.997 | locus YCL029C, strain bik1, stronger effect = lower value 0.984 | locus YCL061C, strain MRC1, stronger effect = lower value 1.01 | locus YCL069W, strain vba3, stronger effect = lower value 1 | locus YCR088W, strain abp1, stronger effect = lower value 1.01 | locus YDL005C, strain med2, stronger effect = lower value 1 | locus YDL035C, strain GPR1, stronger effect = lower value 0.984 | locus YDL040C, strain nat1, stronger effect = lower value 1 | locus YDL074C, strain BRE1, stronger effect = lower value 0.952 | locus YDL101C, strain DUN1, stronger effect = lower value 0.986 | locus YDL185W, strain tfp1, stronger effect = lower value 0.97 | locus YDL192W, strain arf1, stronger effect = lower value 0.97 | locus YDR001C, strain nth1, stronger effect = lower value 1.01 | locus YDR069C, strain doa4, stronger effect = lower value 1.01 | locus YDR101C, strain arx1, stronger effect = lower value 0.973 | locus YDR137W, strain rgp1, stronger effect = lower value 1 | locus YDR159W, strain sac3, stronger effect = lower value 1.01 | locus YDR162C, strain NBP2, stronger effect = lower value 0.977 | locus YDR195W, strain ref2 0.985 | locus YDR297W, strain sur2, stronger effect = lower value 1.01 | locus YDR318W, strain mcm21, stronger effect = lower value 0.984 | locus YDR334W, strain swr1, stronger effect = lower value 1.01 | locus YDR335W, strain msn5, stronger effect = lower value 0.996 | locus YDR388W, stronger effect = lower value 1 | locus YDR392W, strain spt3, stronger effect = lower value 1.02 | locus YDR502C, strain sam2, stronger effect = lower value 1.01 | locus YEL003W, strain gim4, stronger effect = lower value 1 | locus YEL037C, strain rad23, stronger effect = lower value 0.997 | locus YEL061C, strain CIN8 (second series), stronger effect = lower value 1.01 | locus YER015W, strain faa2, stronger effect = lower value 1.01 | locus YER016W, strain bim1, stronger effect = lower value 1 | locus YER110C, stronger effect = lower value 0.97 | locus YER111C, strain swi4, stronger effect = lower value 1.02 | locus YER155C, strain BEM2 (second series), stronger effect = lower value 1.02 | locus YER155C, strain BEM2, stronger effect = lower value 1.02 | locus YER167W, strain BCK2, stronger effect = lower value 0.988 | locus YFR010W, strain ubp6, stronger effect = lower value 1.01 | locus YGL078C, strain dbp3, stronger effect = lower value 0.983 | locus YGL086W, strain mad1, stronger effect = lower value 0.997 | locus YGL167C, strain pmr1, stronger effect = lower value 0.999 | locus YGL173C, strain kem1, stronger effect = lower value 1.01 | locus YGL227W, strain vid30, stronger effect = lower value 1 | locus YGL240W, strain doc1, stronger effect = lower value 1 | locus YGL248W, strain PDE1, stronger effect = lower value 0.975 | locus YGL253W, strain hxk2, stronger effect = lower value 1.02 | locus YGR078C, strain PAC10, stronger effect = lower value 1 | locus YGR135W, strain pre9, stronger effect = lower value 1.03 | locus YGR229C, strain SMI1, stronger effect = lower value 0.976 | locus YGR252W, strain gcn5, stronger effect = lower value 0.966 | locus YHR013C, strain ard1, stronger effect = lower value 1.01 | locus YHR027C, strain rpn1, stronger effect = lower value 1.01 | locus YHR030C, strain SLT2, stronger effect = lower value 0.987 and 0.952 | locus YHR079C, strain IRE1 (second series), stronger effect = lower value 0.99 | locus YHR079C, strain IRE1, stronger effect = lower value 0.974 | locus YHR094C, strain hxt1, stronger effect = lower value 0.979 | locus YHR129C, strain ARP1, stronger effect = lower value 0.993 | locus YHR142W, strain chs7, stronger effect = lower value 0.999 | locus YHR200W, strain rpn10, stronger effect = lower value 0.99 | locus YIL066C, strain RNR3, stronger effect = lower value 0.957 | locus YIL073C, strain SPO22, stronger effect = lower value 1.04 | locus YIL125W, strain kgd1, stronger effect = lower value 0.983 | locus YIR030C, strain dcg1, stronger effect = lower value 0.992 | locus YJL092W, strain hpr5, stronger effect = lower value 1.01 | locus YJL095W, strain BCK1 (second series), stronger effect = lower value 1.01 | locus YJL095W, strain BCK1, stronger effect = lower value 1.03 and 1 | locus YJL115W, strain asf1, stronger effect = lower value 1 | locus YJL129C, strain trk1, stronger effect = lower value 1.01 | locus YJL134W, strain LCB3, stronger effect = lower value 0.978 | locus YJL154C, strain vps35, stronger effect = lower value 1 | locus YJL164C, strain tpk1, stronger effect = lower value 1.01 | locus YJL166W, strain qcr8, stronger effect = lower value 0.999 | locus YJL168C, strain set2, stronger effect = lower value 0.997 | locus YJL187C, strain SWE1 (second series), stronger effect = lower value 0.999
